This passage reports red/green cell ratio (normalised) and normalised cell number results from PubChem BioAssay.

The structures appear in SMILES notation. Activity calls are given as the source filed them.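 How the source made its calls: active means compounds killing one labelled cell type while sparing the other, by normalised counts and ratio limits, not self-fluorescent; inactive means the rest.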

This assay is described as follows: EMT-state selective cytotoxicity in co-culture – imaging, PC-3E GFP, TEM4-18 mCherry, primary screen (AID 1345086).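 On all read-outs here: cells exposed to compound for 72 h before imaging.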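 On red/green cell ratio (normalised): normalised mesenchymal count divided by normalised epithelial count so high means epithelial killing.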 The note with it: PC-3E GFP / TEM4-18 mCherry co-culture, imaging cell counts, at 1 µM; for red/green cell ratio (normalised): actives lie on both sides, counts scaled to control wells, 1 = unselective.
Where [1] appears, read: measured here: epithelial PC-3E GFP cell survival.
[2] abbreviates: measured here: mesenchymal TEM4-18 mCherry cell survival.

As for `Cc1ccc(S[C@H]2OC(CO)C(O)[C@H](O)[C@@H]2N)cc1` (stereo not given in full), the red/green cell ratio (normalised) is 0.98 (inactive). This molecule displayed a normalised cell number under setting [1] of 1. Under setting [2], this molecule displayed a normalised cell number of 0.97.
On the same counts, the results for `CC[C@H](CCC(C)[C@H]1CCC2C3CCC4C[C@@H](O)CC[C@]4(C)C3CC[C@@]21C)C(C)C` (stereo not given in full) are 1.11 (inactive), 0.91 and 1.01.
In the case of `CC(C)/C(O)=C1/C(=O)O[C@@H](c2ccoc2)[C@]2(C)C(O)[C@@H](O)[C@@]34OC5(C)OC67CC(C)(C(O)[C@]6(O)[C@@H](O)[C@]3(O5)C12)[C@H](CC(=O)O)C74C` (stereo not given in full), the red/green cell ratio (normalised) is 1.06 (inactive). For the same molecule, the normalised cell number under setting [1] amounted to 1. The normalised cell number under setting [2] worked out at 1.06.
On the same counts, the results for `C[C@H]1C[C@H]2O[C@@H]2/C=C\C=C\C(=O)Cc2c(Cl)c(O)cc(O)c2C(=O)O1` are 0.97 (inactive), 0.89 and 0.87.
`CC/C=C\[C@H](O)[C@H](O)C1=C(C)C(=O)[C@]2(O1)C(=O)N[C@@](OC)(C(=O)c1ccccc1)[C@@H]2O`: the red/green cell ratio (normalised) is 1.21 (inactive). The normalised cell number under setting [1] was 0.79. Further, the normalised cell number under setting [2] is 0.95.
Regarding `COc1ccc2oc(-c3ccccc3OC)cc(=O)c2c1`, the red/green cell ratio (normalised) is 0.85 (inactive). Also, the normalised cell number under setting [1] came to 1.16. Also, under setting [2], the normalised cell number is 0.98.
For `COc1cc(OC)c2c(O)c(C(C)=O)c(C)cc2c1`, the red/green cell ratio (normalised) is 1.01 (inactive). The same molecule gave a normalised cell number under setting [1] of 1.08. The normalised cell number under setting [2] was determined as 1.09.
`CC(=O)O[C@@H]1CC2C(C)(C)[C@H](O)C[C@H](O)[C@]2(C)C2CC[C@@]3(C)[C@H](c4ccoc4)OC(=O)[C@H]4O[C@]43[C@@]21C` (stereo not given in full): the red/green cell ratio (normalised) was 1.01 (inactive). The molecule further displayed a normalised cell number under setting [1] of 1.01. The same molecule displayed a normalised cell number under setting [2] of 1.03.
On the same counts, the results for `CC1=CO[C@]2(C1=O)[C@H]1C(=O)O[C@]3(C[C@@H]2C)C(C)=CC(=O)O[C@]13O` are 0.85 (inactive), 1.16 and 0.99.
On the same counts, the results for `O=c1c(O)cc([C@H]2Oc3cc(O)cc(O)c3C[C@H]2O)cc2c([C@H]3Oc4cc(O)cc(O)c4C[C@@H]3O)cc(O)c(O)c12` are 0.92 (inactive), 1.03 and 0.95.
For the molecule `COc1cc(-c2coc3cc(O)c(OC)c(O)c3c2=O)cc(O)c1OC`, the red/green cell ratio (normalised) is 0.95 (inactive). The normalised cell number under setting [1] turned out to be 1.03. Moreover, the normalised cell number under setting [2] came to 0.98.
Regarding `CC(C)CCCC(C)C1CCC2C3CC[C@H]4C[C@@H](O)CC[C@]4(C)C3CC[C@]12C` (stereo not given in full), the red/green cell ratio (normalised) is 1.05 (inactive). Under setting [1], this molecule came in with a normalised cell number of 1.04. The normalised cell number under setting [2] worked out at 1.1.
Take `OC[C@H]1O[C@@](CO)(O[C@@H]2O[C@H](CO)[C@@H](O)[C@H](O)[C@H]2O)[C@@H](O[C@@H]2O[C@H](CO)[C@@H](O)[C@H](O)[C@H]2O)[C@@H]1O`: the red/green cell ratio (normalised) is 0.9 (inactive). Further, under setting [1], the normalised cell number was determined as 1.13. This molecule also yielded a normalised cell number under setting [2] of 1.01.
As for `O=c1cc(-c2ccccc2)oc2cc(O[C@@H]3O[C@H](CO)[C@@H](O)[C@H](O)[C@H]3O)c(O)c(O)c12`, the red/green cell ratio (normalised) is 0.89 (inactive). Besides, under setting [1], the normalised cell number was determined as 1.13. Besides, the normalised cell number under setting [2] amounted to 1.
In the case of `O=C(O)[C@@H](S)[C@@H](S)C(=O)O`, the red/green cell ratio (normalised) was 1.16 (inactive). The normalised cell number under setting [1] amounted to 0.95. Under setting [2], this molecule had a normalised cell number of 1.1.
Take `C=C(C)[C@@H]1CC[C@]2(CO)CC[C@]3(C)[C@H](CCC4[C@@]5(C)CC[C@H](O)C(C)(C)C5CC[C@]43C)C12` (stereo not given in full): the red/green cell ratio (normalised) was 0.84 (inactive). The normalised cell number under setting [1] came out at 1.09. Besides, the normalised cell number under setting [2] amounted to 0.91.
`C[C@@H]1Cc2cccc(O)c2C(=O)O1`: the red/green cell ratio (normalised) was 1.03 (inactive). Under setting [1], the normalised cell number was 0.83. The normalised cell number under setting [2] stood at 0.85.
With `O=C(Nc1ccccc1)Nc1ccc(CO)cc1`, the red/green cell ratio (normalised) is 0.81 (inactive). Under setting [1], this molecule displayed a normalised cell number of 1.24. In addition, under setting [2], the normalised cell number was 1.01.
On the same counts, the results for `C/C=C/C1=CC(=O)[C@H](O)[C@H]1O` are 1.04 (inactive), 1.04 and 1.07.
On the same counts, the results for `O=C(O)C1O[C@@H](O)[C@@H](O)[C@@H](O)C1O` (stereo not given in full) are 0.93 (inactive), 1.22 and 1.13.
With `CC(=O)OCC1O[C@H]2OC(=O)NC2[C@@H](OC(C)=O)C1OC(C)=O` (stereo not given in full), the red/green cell ratio (normalised) is 0.82 (inactive). This molecule also showed a normalised cell number under setting [1] of 1.33. Besides, under setting [2], the normalised cell number was 1.08.
As for `COC(=O)CNC(=O)c1ccc([C@H](O)c2ccccc2)cn1`, the red/green cell ratio (normalised) is 0.87 (inactive). Besides, the normalised cell number under setting [1] was determined as 1. Moreover, under setting [2], the normalised cell number was found to be 0.87.
For `CCCC1=CC(=O)[C@H](O)[C@H]1O`, the red/green cell ratio (normalised) is 1.01 (inactive). Further, the normalised cell number under setting [1] was found to be 1.02. Under setting [2], the normalised cell number turned out to be 1.02.
In the case of `NCc1ccccc1CC(=O)NC1C(=O)N2C(C(=O)O)=C(CSc3nnnn3CC(=O)O)CSC12` (stereo not given), the red/green cell ratio (normalised) was 0.82 (inactive). This molecule came in with a normalised cell number under setting [1] of 1.19. Besides, under setting [2], the normalised cell number was 0.98.
For the molecule `Oc1ccc2c(c1)OCC1(O)Cc3cc(O)c(O)cc3C21` (stereo not given), the red/green cell ratio (normalised) is 1.17 (inactive). This molecule yielded a normalised cell number under setting [1] of 1.12. Under setting [2], this molecule yielded a normalised cell number of 1.31.
Turning to `CC(=O)[C@H]1CCC2C3C=CC4=CC(=O)CC[C@@]4(C)C3CC[C@@]21C` (stereo not given in full), the red/green cell ratio (normalised) was 0.68 (inactive). The same molecule displayed a normalised cell number under setting [1] of 1.28. The normalised cell number under setting [2] is 0.87.
On the same counts, the results for `COc1cc(N)cc(OC)c1` are 0.94 (inactive), 0.97 and 0.91.
For `O=C(O)C(c1ccccc1)c1ccccc1`, the red/green cell ratio (normalised) was 1.12 (inactive). Under setting [1], this molecule displayed a normalised cell number of 1.01. Under setting [2], this molecule came in with a normalised cell number of 1.13.
As to `C#C[C@]1(O)CC[C@@H]2C3[C@H](C)CC4=C(CCC(=O)C4)[C@H]3CC[C@@]21C` (stereo not given in full), the red/green cell ratio (normalised) was 1.13 (inactive). The normalised cell number under setting [1] stood at 1.07. The normalised cell number under setting [2] is 1.21.
Regarding `C=C1OC(=O)C23C(O)C(=O)CC(OC12)C3C` (stereo not given), the red/green cell ratio (normalised) is 0.89 (inactive). The same molecule returned a normalised cell number under setting [1] of 1.19. Under setting [2], this molecule showed a normalised cell number of 1.06.
